D2 antag = D2 dopamine receptor (human) antagonism | P14416 | 340,000 compounds, 2% hits | inhibition, % at 10 µM | HEK293 TREx D2 cells, calcium flux, dopamine EC80; in the data active means inhibition above about 30%; inactive means below that, where a call was filed; further: 0% is about no effect
Target sequence (P14416 whole entry, looked up): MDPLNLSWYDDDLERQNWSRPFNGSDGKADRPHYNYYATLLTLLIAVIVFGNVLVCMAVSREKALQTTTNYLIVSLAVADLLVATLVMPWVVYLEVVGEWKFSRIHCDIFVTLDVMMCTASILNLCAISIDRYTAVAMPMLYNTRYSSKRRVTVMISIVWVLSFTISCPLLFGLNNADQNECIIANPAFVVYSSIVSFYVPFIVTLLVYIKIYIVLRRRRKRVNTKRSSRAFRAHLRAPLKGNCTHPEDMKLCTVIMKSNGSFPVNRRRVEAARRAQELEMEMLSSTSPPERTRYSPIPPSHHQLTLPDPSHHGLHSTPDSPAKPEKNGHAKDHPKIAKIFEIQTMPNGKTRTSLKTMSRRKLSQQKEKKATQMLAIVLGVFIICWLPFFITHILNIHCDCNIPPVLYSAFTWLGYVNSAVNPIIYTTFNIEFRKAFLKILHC
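Inhibition of EC80 dopamine-driven calcium flux, recorded kinetically, defines activity here; cells are a tetracycline-induced HEK293 T-REx line expressing force-coupled D2.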
D2 ag-1 = D2 dopamine receptor (human) agonism | P14416 | HEK293 T-REx D2 cells, calcium flux agonist mode | activation, % at 2 µM | 340,000 compounds, 0.53% hits;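 active means activation over 3 SD above normal in the single-dose calcium agonist read, cut at about 30% in these data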; further: 0% is about no effect
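Tetracycline-induced HEK293 T-REx cells with force-coupled D2 receptor, plated overnight at 30 C, loaded with no-wash calcium dye. After a 10 s baseline, compound was pin-added and calcium flux read kinetically for 180 s; calcium rises flagged agonists.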
D2 PAM-1 = potentiates the human D2 dopamine receptor allosterically; 360,000 compounds, 0.23% hits; AID 624464; potentiation, % (test concentration not listed); P14416; DiscoveRx D2 beta-arrestin cells, luminescence, 90 min; 100% = 57 uM dopamine signal; in the data active means potentiation above about 50%; inconclusive means mostly about 30% to 49%
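D2 cells co-treated with compound plus 50 nM dopamine (EC20) for 90 min at 37 deg C to detect potentiation. Beta-arrestin recruitment was read as enzyme-fragment luminescence after 1 h at ambient temperature. Full response was set by 57 uM dopamine.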
D2 ag-2 = agonists of human D2 dopamine receptor (beta-arrestin); DiscoveRx PathHunter D2 beta-arrestin, luminescence, 90 min; 100% = 57 uM dopamine signal; activation, % (concentration not given with the values); 360,000 compounds, 0.084% hits; AID 624465; in the data active means activation above about 40%; inconclusive means between about 15% and that limit
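Agonist mode: compounds alone added to overnight-plated D2 PathHunter cells for 90 min at 37 C, with 57 uM final dopamine (EC100) defining full response. Beta-arrestin recruitment detected by chemiluminescent reagent, read after 1 h at ambient temperature.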
D2 PAM-2 = positive allosteric modulators of human D2 dopamine receptor; P14416; HEK293 T-REx D2, calcium flux, EC20 dopamine potentiation; potentiation, % at 10 µM; 340,000 compounds, 0.34% hits;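 active means potentiation over 3 SD above the plate norm, cut at about 30% in these data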; further: 0% is about no effect
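Tetracycline-induced HEK293 T-REx cells force-coupled to calcium signalling expressed D2; compounds were pin-added after a 10 s baseline, read kinetically 180 s, then an EC20 dopamine challenge followed with a further 180 s calcium read.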
Numbers without * were called inactive; u = inconclusive; x = not tested or not shown. Most compounds without a hit are left out; they make up all but 2.4% or so of the library.

SMILES	D2 antag	D2 ag-1	D2 PAM-1	D2 ag-2	D2 PAM-2
Cc1c(O)ccc(NC(=O)/C=C/c2ccccc2)c1C	35*	0	1	1	-9
COc1cc2c(cc1OC)CN(C1CCCN(Cc3cc(Cl)ccc3O)C1)CC2 (stereo not drawn)	-12	0	-8	-2	-1
O=C(CCc1ccc(Oc2cc([N+](=O)[O-])cc([N+](=O)[O-])c2)cc1)N1CCCCC1	-21	-1	58*	u	9
COc1cc(C(=O)Nc2cc3c(cc2C)n(C)c(=O)c(=O)n3C)cc(OC)c1OC	x	0	x	x	-2
O=C(COC(=O)c1ccc([N+](=O)[O-])cc1Cl)NCc1ccco1	-5	0	7	8	0
COc1cccc(-c2ccc(-c3noc(-c4ccccc4F)n3)c(OC)n2)c1	40*	1	-13	-3	-22
Nc1c(C(=O)C2CC2)sc2nc(-c3cccs3)cc(C(F)(F)F)c12	4	36*	-13	-6	-8
COc1ccc(OC)c(/C=C2/Sc3ccccc3C2=O)c1	7	34*	16	0	-3
Oc1ccc(C(=S)N2CCCCCC2)cc1	37*	0	1	0	-3
CCc1nc(CNC(=O)C2CCC(=O)N(CCc3cccc(F)c3)C2)no1 (stereo not drawn)	-12	0	u	3	-5
COC(=O)CN1C(=O)CSc2ccc(S(=O)(=O)Nc3cccc(Br)c3)cc21	x	0	x	x	-2
CC1(c2ccc3noc(-c4ccccc4)c3c2)OCCO1	-12	-1	58*	14	16
COC(=O)c1ccccc1NC(=O)NC1CCN(Cc2ccccc2)CC1	64*	1	-17	3	-19
Nc1cccc(-c2cnc3ccccc3n2)c1	-13	1	4	-2	-9
CC1Cc2ccccc2N1C(=O)CN1CCN(Cc2ccccc2)CC1 (stereo not drawn)	41*	1	-14	0	-24
Cc1ccc(N2C(N)=C(C#N)C3(C(=O)N(C)c4ccccc43)C3=C2CC(C)(C)CC3=O)cc1Cl (stereo not drawn)	-1	1	-2	-1	-12
CCc1ccc(-c2nc(CS(=O)CC(=O)NCCCN3CCC(C)CC3)c(C)o2)cc1 (stereo not drawn)	30*	0	-24	-7	-9
COCCCNC(=O)c1ccc2c(c1)nc1n2CCCCC1	x	0	x	x	6
CC1(C)CC(=O)c2cc(OCC(=O)NCCCN3CCN(c4ccccc4F)CC3)ccc2O1	82*	78*	4	u	-25
COC(=O)C1=C(C)NC2=C(C1c1ccc(O)cc1)S(=O)(=O)c1ccccc12 (stereo not drawn)	-4	0	-13	-5	-16
Cc1ccc(/C=N/NC(=O)c2ccc(N(C)S(=O)(=O)c3ccccc3)cc2)cc1	48*	0	-7	1	-5
COc1ccccc1C1C(C(C)=O)=C(C)N=c2s/c(=C\c3cc(OC)c(OC)c(OC)c3)c(=O)n21 (stereo not drawn)	3	1	16	2	32*
COCCn1c(SCc2nc3sc(C(=O)OC)c(C)c3c(=O)[nH]2)nc2ccccc21	31*	1	-19	-2	-5
COc1cc(OC)c(NC(=O)NC(C)c2c(-n3cccc3)sc(C)c2C)cc1Cl (stereo not drawn)	x	0	x	x	-10
CCOC(=O)N1CCC(N2CCCC(C(=O)c3cc(C)c(OC)c(C)c3)C2)CC1 (stereo not drawn)	x	x	-6	-2	x
SMILES	D2 antag	D2 ag-1	D2 PAM-1	D2 ag-2	D2 PAM-2
CCCCCc1cc(=O)oc2c(C(CCN3CCN(c4ccccc4)CC3)c3ccc4c(c3)OCO4)c(OC)cc(OC)c12 (stereo not drawn)	50*	17	2	14	-9
CCSc1nnc(SCC(=O)c2c(N)n(C)c(=O)n(C)c2=O)s1	-1	1	-2	-2	1
COc1ccc(C2CC(O)(c3ccccc3)Oc3c(C)ccc(C)c32)cc1 (stereo not drawn)	4	1	-3	-4	21
CCc1cc(=O)oc2cc(C)cc(OCC(=O)NC(Cc3c[nH]c4ccc(O)cc34)C(=O)O)c12 (stereo not drawn)	48*	1	20	7	-12
O=C(CNS(=O)(=O)c1ccccc1)NCc1cccnc1	14	1	-1	-3	4
O=C(Cn1nc(-c2ccccc2)ccc1=O)NCCN1CCN(c2cccc(Cl)c2)CC1	64*	0	-14	-1	-19
COCCCNC(=S)NC1CC2CCCC(C1)N2Cc1ccco1 (stereo not drawn)	-16	0	-25	-1	-16
CCOCCc1nn2c(=O)cc(COC(=O)C(CC)c3ccccc3)nc2s1 (stereo not drawn)	x	2	x	x	-13
COc1ccc(C)cc1NC(=O)CN1CCN(c2ccccc2F)CC1	-9	0	-14	0	-25
Cc1ccc(OCc2nnc(SCC(=O)Nc3ccccc3C(C)C)o2)cc1	x	1	x	x	8
CCOC(=O)CN1C(=O)C(Sc2n[nH]c(-c3ccc(C)cc3)n2)CCc2ccccc21 (stereo not drawn)	61*	0	-27	-4	-21
CC(=O)Nc1ccc(SCCN2CC[C@@H](O)CCC2=O)cc1	-11	0	0	-2	19
O=C(NC1CC2CCC(C1)N2Cc1ccccc1)c1cccc(F)c1 (stereo not drawn)	71*	1	-7	4	-25
N#CC1(NC(=O)COC(=O)c2nc(Cl)c(Cl)c(N)c2Cl)CCCCC1	-5	31*	-8	6	-15
CC(=O)CCn1c(=O)n(CCC(C)=O)c(=O)n(CCC(C)=O)c1=O	24	-1	-5	0	36*
COc1ccc(N(CC(=O)Nc2ccc3c(c2)OCO3)S(=O)(=O)c2ccccc2)cc1OC	8	-1	4	1	0
CC1(C)CC(=O)CC2(C1)NCC(c1ccccc1)c1c2[nH]c2ccccc12 (stereo not drawn)	31*	4	-7	0	-5
COc1ccc2cc(CNc3ccccc3)c(=O)n(CC(=O)Nc3ccc(C(C)=O)cc3)c2c1	x	0	x	x	-9
COc1ccc(C(=O)NCCSCc2ccc(C)cc2)cc1	4	0	-3	-5	1
Cc1ccc(N/C(N)=N/c2nc(C)cc(N3CCCCC3)n2)c(C)c1	35*	8	-18	6	-19
Cc1ccc(NC(=O)c2nc(S(=O)(=O)Cc3ccc(F)cc3)ncc2Cl)cc1C	x	2	x	x	-7
COc1ccc(C2=C(C)C(N3CCC(C(=O)Nc4ccccc4F)CC3)=NS2(=O)=O)cc1	x	-2	x	x	11
N#Cc1c2c(c(NCc3ccco3)n3c1nc1ccccc13)CCC2	0	0	-2	-2	4
CC(C)N1CCc2c(sc(NC(=O)Cc3ccccc3)c2C(N)=O)C1	40*	0	-14	-1	-20
O=C(NCCCN1CCN(c2ccccc2)CC1)C1CCCN(c2ncnc3c2nc2n3CCCCC2)C1 (stereo not drawn)	59*	12	-29	0	-29
O=C(Nc1ccccc1)Nc1ccccc1Br	42*	-4	-4	2	1
COc1cc(-c2nc3ccccn3c2/N=C/c2cc(OC)c(OC)c(OC)c2)ccc1O	x	x	52*	6	x
COc1ccc(C2=NOC3(CC(=O)N(c4ccc(F)cc4)C3=O)C2)c(OC)c1 (stereo not drawn)	5	-1	0	0	-13
CC(C)c1ccc(NC(=O)Cc2cn(C)c3ccccc23)cc1	49*	0	-9	-4	-8
CN(C)CCCN1c2ccccc2Sc2ccc(Cl)cc21	86*	1	-30	0	-28

High-throughput results as filed in PubChem.
